Experimental data published in PubChem BioAssay AID1986 (Sanford-Burnham Center for Chemical Genomics, 2009).
The campaign covered roughly 290,000 compounds. About 890 (0.31%) were called active. Cut-off read from the data, not from the text of the source: active = inhibition mostly above about 52% (no sharp cut-off); inactive = mostly below about 76%. The list comes from a sample in which actives are over-represented; it also holds similar structures and randomly drawn compounds.

Assay: inhibitors of HIV fusion peptide binding, primary screen, biochemical, uHTS, fluorescence dequenching (AID 1986)
Settings: cell-free peptide binding, 30 min, stronger effect = higher value
[1] = measured here: repeat confirmation average inhibition, at 18.6 µM

Structure (SMILES) | inhibition (at 20 µM) | inhibition [1] [%]
Cc1ccc(C)c2[nH]c(=O)c(CN(Cc3nnnn3C3CCCCC3)CC3CCCO3)cc12 (configuration not stated) | -0.9% (inactive) | –
N/C(=N\NC(=O)c1cccs1)c1cc2cc(Cl)ccc2oc1=O | 2.7% (inactive) | –
CN(NC(=O)Nc1ccc(Cl)cc1)c1c(Cl)c(Cl)nn1C | -1.2% (inactive) | –
O=C1N/C(=N\S(=O)(=O)Cc2ccccc2)S/C1=C/c1cccc([N+](=O)[O-])c1 | 30.7% (inactive) | –
CC(=O)Nc1ccc2c(c1)nc(CCN1CCN(C)CC1)n2C | -1.1% (inactive) | –
Cc1ccc(NC(=O)/C=C/c2ccco2)nc1 | 56.5% (active) | –
COc1ccc(NC(C)C(=O)Nc2ccc(C#N)cc2)cc1Cl (configuration not stated) | 0.7% (inactive) | –
CCOC(=O)Cn1c2ccc(OC)cc2c2nc3ccccc3nc21 | 3% (inactive) | –
CCNc1nc(-c2cc(C)n(Cc3ccco3)c2C)cs1 | 59.6% (inactive) | 0.3
N#C/C(=C\c1ccc(-c2nc3ccccc3s2)o1)C(N)=O | 2.1% (inactive) | –
N#C/C(=C\c1ccc(-c2ccccc2C(=O)O)o1)c1nc2ccccc2[nH]1 | 29.4% (inactive) | –
COc1ccc(OC)c(NC(=O)CN(C)S(=O)(=O)c2ccc3nc(C)sc3c2)c1 | -0.6% (inactive) | –
CCOC(=O)N1CC=C2C(C#N)=C(N)C(C#N)(C#N)[C@H](c3ccccc3OCC)[C@H]2C1 | 0.7% (inactive) | –
CSc1nc(=O)n2cccc(C)c2n1 | 3.1% (inactive) | –
O=[N+]([O-])c1ccccc1OCCCNCc1ccccc1 | 1.6% (inactive) | –
CCCN1C(=O)/C(=C/c2c(NCCCOCC)nc3c(C)cccn3c2=O)SC1=S | 8.4% (inactive) | –
N#CC1=C(N)SC(N)=C(C#N)C1c1ccc(C(F)(F)F)cc1 | 18.6% (inactive) | –
COc1ccc(/C=C2\SC(=Nc3ccccc3OC)NC2=O)cc1 | 7.1% (inactive) | –
CC(=O)Nc1ccc(C(=O)OCC(=O)c2ccc(C)c([N+](=O)[O-])c2)cc1 | 0.2% (inactive) | –
COc1ccc(Br)cc1/C=c1\sc2nc(-c3ccco3)nn2c1=O | 56.1% (active) | –
Cc1ccc(C)c(C(=O)CSc2nc3ccccc3c(=O)[nH]2)c1 | 1.9% (inactive) | –
O=C(O)CN1C(=O)/C(=C/c2ccc(SCc3ccccc3)o2)SC1=S | 73.1% (active) | 105
CN(C)c1cccc(C(=O)NNC(=S)NC2CC3CCC2C3)c1 (configuration not stated) | -1.9% (inactive) | –
COc1ccc2[nH]cc(/C=C/c3cc[n+](C)cc3)c2c1 | 18.3% (inactive) | –

Structure (SMILES) | inhibition (at 20 µM) | inhibition [1] [%]
Cc1cc(/C=C(/C#N)c2nc3ccccc3[nH]2)c(C)n1-c1cc(C(=O)O)cc(C(=O)O)c1 | 63.6% (inactive) | 40.2
CCOc1ccc2cc(C(=O)NCc3ccccc3)c(=N)oc2c1 | 0.1% (inactive) | –
CCN(CC)S(=O)(=O)c1ccc(C(=O)OCCN2C(=O)c3cccc4c(N5CCOCC5)ccc(c34)C2=O)cc1 | 150% (inactive) | –
COc1ccc(C(=O)Nc2cccc(/C=C(\CCC(=O)O)c3nc4ccccc4s3)c2)cc1 | 59.2% (active) | –
CCN(CC)S(=O)(=O)c1ccc(O)c(C(=O)OCC(=O)Nc2ccc(OC(F)(F)F)cc2)c1 | -1.8% (inactive) | –
O=C(O)CC/C(=C\c1ccc(Cl)c([N+](=O)[O-])c1)c1nc2ccccc2s1 | 13.2% (inactive) | –
COc1cc(/C=N/N=C2/NC(=O)C(CC(=O)O)S2)ccc1OCc1cccc(Cl)c1 (configuration not stated) | 47.1% (inactive) | –
Cc1ccc(/C=C/c2nc3sc(C(=O)O)c(C)c3c(=O)[nH]2)cc1[N+](=O)[O-] | 73% (active) | –
O=c1c(/C=N/O)c(Nc2ccccc2)nc2ccccn12 | -2.7% (inactive) | –
CCOc1cc(CN2CCCC(N3CCc4ccccc4C3)C2)ccc1O (configuration not stated) | -0.5% (inactive) | –
CC(=O)Nc1cccc(NC(=O)CSc2ncc(-c3ccccc3)[nH]2)c1 | 0.5% (inactive) | –
O=C(O)c1cccc(-n2c(O)c(C=C3N=c4ccccc4=N3)sc2=S)c1 | 32.8% (inactive) | –
CCc1ccccc1N(C(=O)CCC(=O)Nc1cc(C)on1)C(C(=O)NC1CCCC1)c1ccco1 (configuration not stated) | 0.8% (inactive) | –
COc1ccc(CN(CC(=O)NC2CCCC2)C(=O)CN2C(=O)COc3ccccc32)cc1 | 0.4% (inactive) | –
Cc1cc2nc3c(=O)n(C4CCCCC4)c(=O)[nH]c3nc2cc1N | 66.8% (active) | –
CC1=C(C#N)c2nc(N)c(C#N)c(C)c2/C1=C\c1ccc(-c2ccccc2C(=O)O)o1 | 56.8% (active) | –
CCN1C(=O)/C(=C/N2CCc3ccccc32)SC1=S | 112% (active) | 63
Cc1ccc(S(=O)(=O)NC(=O)c2ccc(-c3ccc(-c4ccccc4)cc3)o2)c(C)c1 | 52.6% (active) | –
COC(=O)c1cccc(NC(=O)/C=C/c2ccc([N+](=O)[O-])cc2)c1 | 0.8% (inactive) | –
O=C(O)c1ccc(/C=C2\CCCc3c2nc2ccccc2c3C(=O)O)cc1 | 4.2% (inactive) | –
O=c1oc2c(O)c(O)cc3c(=O)oc4c(O)c(O)cc1c4c23 | 54.2% (active) | –
O=C(O)/C=C/c1cccc(NC(=O)Nc2ccc([N+](=O)[O-])cc2)c1 | 1.6% (inactive) | –
COc1cc(-c2ccc(Nc3ccccc3C(=O)O)c(OC)c2)ccc1Nc1ccccc1C(=O)O | 61% (active) | –
CCOC(=O)c1c(C)n(C)c2c(C)cc(O)c(OC(=O)CC)c12 | 1.5% (inactive) | –
